Test results reported in PubChem BioAssay (NCI).
The panel holds about 83,000 compounds, 20% with a hit somewhere; the sample as a whole holds those more often.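 Single-concentration screen, 48 h exposure, 96-well plates. Endpoint: percent growth. Below 10 = active.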 Unmarked numbers belong to inactive results. The source made the active and inactive calls.

test system: NCI-H322M lung; test: NCI-60 one-dose screen, 48 h (100 = growth as untreated, 0 = no growth, -100 = all killed); conditions: 10 µM unless noted
Procedure: Growth inhibition of the NCI-H322M human Non-Small Cell Lung tumor cell line is measured as a screen for anti-cancer activity. Cells are grown in 96 well plates and exposed to the test compound for 48 hours. Compounds are tested at a single concentration, which is 10^-5 M for most compounds. The reported endpoint is percent growth (GI% or GIPRCNT), where numbers from 0 - 100% represent growth inhibition, and numbers from -100% - 0 represent cell death. For example, a value of 40 represents 60% growth inhibition. A value of 0 means no net growth occurred over the course of the experiment. A value of -40 indicates 40% of cells at the beginning of the experiment died by the end of the experiment. A value of -100 means all cells are dead at the end of the experiment.
NCI-60 Human Tumor Cell Lines Screen was performed using the standard one-dose NCI protocol, which is described in more detail at https://dtp.cancer.gov/discovery_development/nci-60/default.htm.
Compounds with GIPRCNT values below 10 were considered active. Activity score was based on GIPRCNT using the following formula: […]
Score is 0 for GIPRCNT values of 100 or above, 50 for GIPRCNT values of 0, and 100 for GIPRCNT values of -100.

Q: For `Cc1ccc(CN2CCC(C(=O)Nc3ccc(-c4cc5ccccc5[nH]4)cc3)CC2)o1`, which growth is on record?
A: Its growth is 95.1%.

Q: `COc1cc(-c2c3c(c(Br)n2Cc2ccccc2)-c2nc(N)sc2CC3)cc(OC)c1OC` was tested. Which growth did it give?
A: Its growth is 77.7%.

Q: `COc1ccc(/C=C2\SC(=Nc3ccccc3)NC2=O)cc1` was tested. Which growth did it give?
A: Its growth is -53.9% (active).

Q: With `N[C@@H](CC/[N+]([O-])=N/O)C(=O)O` as the compound, how does the growth read?
A: The growth was 103%.

Q: Which growth does the source give for `CCN1C(=O)N(CC)C2Nn3c(s/c(=C\c4ccccc4F)c3=O)=NC21` (stereo not given) here?
A: Its growth is 59.4%.

Q: With `CC1=C(CC(=O)c2cccc([N+](=O)[O-])c2)C(=O)c2ccccc2C1=O` as the compound, how does the growth read?
A: The growth was 68.7%.

Q: Which growth does the source give for `Cc1cc(Nc2ccc(OCc3ccccc3)cc2)nc2cc(O)ccc12` here?
A: The growth was 76.2%.

Q: With `O=C1Nc2ccccc2/C1=C/c1ccc[nH]1` as the compound, how does the growth read?
A: Its growth is 88%.

Q: Which growth does the source give for `O=c1c(-c2nc3ccccc3[nH]2)cc2ccccc2n1Cc1cn(Cc2ccccc2Cl)nn1` here?
A: Its growth is 52.3%.

Q: How did the growth turn out when `Nc1nc(Nc2cccc(F)c2)nc2ccccc12` was run?
A: The growth was 47.2%.

Q: For `O=C(Nc1ccc(F)c(Cl)c1)Nc1ccc(Cl)c(Cl)c1`, which growth is on record?
A: The growth was 102%.

Q: How did the growth turn out when `COc1ccc(OC)c(NC(=O)/C(C#N)=C/c2ccco2)c1` was run?
A: Its growth is 99.8%.

Q: `O=c1oc2ccc(Br)cc2c(=O)n1-c1ccc(Cl)cc1F` was tested. Which growth did it give?
A: Its growth is 5.97% (active).

Q: Which growth does the source give for `Cn1c(/C=C(\C#N)c2cccc(C(F)(F)F)c2)nc2c(N3CCOCC3)nc(Cl)nc21` here?
A: The growth was 63.1%.

Q: For `NCCOc1ccccc1/C=C1\c2ccccc2-c2ccc([N+](=O)[O-])cc21`, which growth is on record?
A: Its growth is 51.1%.

Q: Which growth does the source give for `COc1ccc(Cn2c(Br)c3c(c2Br)-c2nc(N)sc2CC3)cc1` here?
A: Its growth is 66.6%.

Q: Which growth does the source give for `CSc1nc2c(c(=O)[nH]1)N=C1c3ccccc3C(=O)C1C(c1ccccc1)N2` (stereo not given) here?
A: Its growth is 69.4%.

Q: With `O=c1c(-c2nc3ccccc3[nH]2)cc2ccccc2n1Cc1cn(Cc2ccc(F)cc2)nn1` as the compound, how does the growth read?
A: Its growth is 19.4%.

Q: How did the growth turn out when `CC[C@H](C)[C@@H](C(=O)OC)n1cc(CNC(=O)[C@@H](Cc2ccccc2)NC(=O)OCc2ccccc2)nn1` was run?
A: Its growth is 95.5%.

Q: For `CCCCNc1nc(NC(C)(C)C)nc(NC(C)(C)C)n1`, which growth is on record?
A: Its growth is 97.8%.

Q: Which growth does the source give for `COC(=O)/C(CCC=C(C)C)=C1\[C@@H](OC(C)=O)C[C@@]2(C)[C@H]1C[C@@H](O)[C@H]1[C@@]3(C)CC[C@H](NCCCNCCCCNCCCN)[C@@H](C)[C@@H]3CC[C@@]12C` here?
A: The growth was 67.9%.

Q: With `COc1ccc(/C(C#N)=C/c2nc3c(N4CCOCC4)nc(Cl)nc3n2C)cc1OC` as the compound, how does the growth read?
A: The growth was 29.9%.

Q: How did the growth turn out when `CC(C)C[C@H](C(=O)N[C@@H](C)C(N)=O)N1CC=CCN(O)S1(=O)=O` was run?
A: The growth was 135% [5 µM].

Q: With `COc1cccc(/C=C/C(=O)c2c(C)nc3ccccc3c2/C=C/c2ccccc2)c1OC` as the compound, how does the growth read?
A: Its growth is 45.3%.

Q: `Cn1c(/C=C(\C#N)c2ccccc2)nc2c(N3CCOCC3)nc(Cl)nc21` was tested. Which growth did it give?
A: The growth was 65.9%.

Q: Which growth does the source give for `NS(=O)(=O)c1ccc(CCN=C=S)cc1` here?
A: The growth was 85.2%.

Q: With `CN=c1ccc2nc3ccc(N)cc3sc-2c1` as the compound, how does the growth read?
A: The growth was 42%.

Q: `Cc1cc2c(c(C)c1Cl)C(=O)/C(=C/c1cccc([N+](=O)[O-])c1)O2` was tested. Which growth did it give?
A: The growth was 98.7%.

Q: How did the growth turn out when `O=C(Nc1ccc(Cl)cc1F)c1cc(F)ccc1O` was run?
A: Its growth is 8.54% (active).

Q: For `O=C(CN1C=NC2C(N3CCOCC3)=NC=NC21)c1ccc(Br)cc1` (stereo not given), which growth is on record?
A: The growth was 97.2%.

Q: `C#CCn1cc(C=C2C(=O)NC(=O)NC2=O)c2cc(Cl)ccc21` was tested. Which growth did it give?
A: The growth was 87.6%.

Q: For `CN1CCN(Cc2ccc(C(=O)Nc3cncc(C#Cc4cnc(N)c5ccccc45)c3)cc2C(F)(F)F)CC1`, which growth is on record?
A: Its growth is -31.5% (active).

Q: For `COC(=O)/C(CCC=C(C)C)=C1\[C@@H](OC(C)=O)C[C@@]2(C)[C@H]1C[C@@H](O)[C@H]1[C@@]3(C)CC[C@H](NC(=O)c4cnccn4)[C@@H](C)[C@@H]3CC[C@@]12C`, which growth is on record?
A: The growth was 108%.

Q: With `CCN1C(=O)N(CC)C2C1NC(=S)N2/N=C/C=C/c1ccccc1OC` (stereo not given) as the compound, how does the growth read?
A: Its growth is 43.9%.

Q: `Cc1ccc(S(=O)(=O)c2c(COC(=O)c3cccc(C)c3)c(-c3ccccc3)nn2C)cc1` was tested. Which growth did it give?
A: The growth was -4.7% (active).

Q: With `O=C1c2cc(Cl)ccc2Oc2cc([N+](=O)[O-])ccc2N1c1ccc(F)cc1F` as the compound, how does the growth read?
A: The growth was 92.5%.

Q: `COc1ccc(-c2nc(-c3ccccc3)c(-c3ccccc3)[nH]2)cc1OC1CCCCC1` was tested. Which growth did it give?
A: Its growth is 84.9%.

Q: Which growth does the source give for `Cc1[nH]c2ccccc2c(=O)c1CC=C(Cl)Cl` here?
A: Its growth is -47.2% (active).

Q: Which growth does the source give for `COc1ccc(CCN2C(=O)/C(=C/c3ccc(C4Oc5ccccc5C5CC(c6cccc(OC)c6)=NN54)cc3)SC2=S)cc1` (stereo not given) here?
A: The growth was 103%.

Q: For `O=C(Nc1ccc(Cl)cc1)c1cc2ccccc2cc1OP(=O)(O)O`, which growth is on record?
A: The growth was 22.7%.
